PubChem BioAssay (NCATS)
Several values for one entry are separate records, joined by “and”; a condition that tells them apart may be missing. Equal entries are not always repeated.

Assay: qHTS profiling for inhibitors of Plasmodium falciparum (3D7) proliferation (AID 743322);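 also: infected erythrocytes exposed to compound for 72 h before lysis; 100% = DMSO vehicle wells and 0% = 0.29 µM artemisinin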
Settings: P. falciparum 3D7 proliferation; at 28.7 µM (top of the series)
Description: Plasmodium falciparum is a virulent malarial parasite that kills 1-2 million people worldwide each year. Transmitted by mosquitoes, the sporozoite form of the parasite enters the blood stream to infect hepatocytes, where they become merozoites that infect red blood cells (erythrocytes). Within erythrocytes, merozoites begin a […] cycle of growth and division, after which the parasite is released to infect new red blood cells. Gametocytes, which form within erythrocytes as well, circulate in the bloodstream and are ingested by the mosquito, thereby completing the life cycle. To profile malarial isolates for differential chemical responses and to identify inhibitors of malarial growth, an assay that measures P. falciparum growth and replication within erythrocytes was employed. This assay uses a DNA binding fluorescent dye (SYBR Green) to detect parasite DNA following cell lysis. Because mature erythrocytes lack DNA, only Plasmodium-derived DNA is detected.
The SYBR Green viability assay was adapted from a method described previously (Plouffe et al., 2008). For screening 3 ul culture medium was dispensed into 1536 well black clear bottom plates (Aurora Biotechnologies) using a Multidrop Combi (Thermo Fisher Scientific Inc.), 23 nL compounds in DMSO were added by a pin tool (Kalypsys), and 5 ul of erythrocytes infected with P. falciparum (0.3% parasitemia, 2.5% hematocrit final concentration) were added. The plates were incubated at 37 C in a humidified incubator in 5% CO2 for 72 h, and 2 ul lysis buffer (20 mM Tris HCl, 10 mM EDTA, 0.16% saponin, 1.6% triton X, 10X SYBR Green I supplied as 10,000X […] by Invitrogen) was added to each well. The plates were mixed for 25 sec with gentle shaking and incubated overnight at room temperature in the dark. The following morning, fluorescence intensity at 485(14) nm excitation and 535(25) nm emission wavelengths was measured on an EnVision (Perkin Elmer) plate reader. Plate reads were normalized relative to the control inhibitor (0.29 uM artemisinin) and vehicle (DMSO) wells present on each plate and then corrected by an algorithm using vehicle-only control plates at the beginning and end of the compound plate stack.

| SMILES | remaining parasite growth % (stronger effect = lower value) |
| --- | --- |
| CC(C)(O)CCc1ccc(OCc2cc(-c3cccc(OC(F)F)c3)c3ncccc3c2)cc1 | 37.5% |
| CC[C@@H]1C(=O)N(C)c2cnc(Nc3ccc(C(=O)NC4CCN(C)CC4)cc3OC)nc2N1C1CCCC1 | 0.0061% |
| CC1(O)CC(c2nc(-c3ccc4ccc(-c5ccccc5)nc4c3)c3c(N)nccn23)C1 (stereo not given) | 0.533% |
| Cn1c(=O)n(-c2ccc(C(C)(C)C#N)cc2)c2c3cc(-c4cnc5ccccc5c4)ccc3ncc21 | 1.17% |
| Cc1[nH]nc2ccc(-c3cncc(OC[C@@H](N)Cc4ccccc4)c3)cc12 | 30.1% |
| c1ccc2c(CCNc3ccc(Nc4ccncc4)cc3)c[nH]c2c1 | 1.57% |
| CC(=O)OCCN1C(=O)c2c(C)nc3ccc(S(=O)(=O)N4CCOCC4)cc3c2C1=O | 96.2% |
| CC1(C)CCC(c2ccc(Cl)cc2)=C(CN2CCN(c3ccc(C(=O)NS(=O)(=O)c4ccc(N[C@H](CCN5CCOCC5)CSc5ccccc5)c(S(=O)(=O)C(F)(F)F)c4)cc3)CC2)C1 | 0.209% |
| Cc1[nH]c2ccccc2c1CCNCc1ccc(C=CC(=O)NO)cc1 | -0.764% |
| CCCCc1nc2cc(C=CC(=O)NO)ccc2n1CCN(CC)CC | -0.311% |
| Cc1ccc(C(=O)Nc2cccc(C(F)(F)F)c2)cc1-c1ccc2nc(NCCN3CCOCC3)ncc2c1 | -2.64% |
| CC(C)(C)c1cc(NC(=O)Nc2ccc(-c3cn4c(n3)sc3cc(OCCN5CCOCC5)ccc34)cc2)no1 | -1.57% |
| O=C(NCCCNc1nc(Nc2cccc(NC(=O)N3CCCC3)c2)ncc1I)c1cccs1 | 2.01% and 8.72% |
| O=C(c1ccc(Nc2nccc(-c3cc4ccccc4s3)n2)cc1)N1CCC(N2CCCC2)CC1 | -2.23% |
| CN(C)CCCN=c1c2ccccc2n(C)c2[nH]c(=O)n(C)c(=O)c12 | 5.55% |
| O=C(Nc1cc(C(F)(F)F)cc(C(F)(F)F)c1)c1cc(Cl)ccc1O | -1.15% |
| C=CCn1c(=O)c2cnc(Nc3ccc(N4CCN(C)CC4)cc3)nc2n1-c1cccc(C(C)(C)O)n1 | 11.1% |
| CC(C)(C)OC(=O)Nc1ccc(-c2cc(C(=O)NCCCCCCC(=O)NO)no2)cc1 | -1.38% |
| COc1cc2ncn(-c3cc(OCc4ccccc4C(F)(F)F)c(C(N)=O)s3)c2cc1OC | 18.7% |
| CC(C)=CCCC(C)=CCCC(C)=CCSc1ccccc1C(=O)O | 101% |

| SMILES | remaining parasite growth % (stronger effect = lower value) |
| --- | --- |
| O=C(O)[C@H](Cc1c[nH]c2ccccc12)N1C(=O)c2ccccc2C1=O | 105% |
| c1cc(-c2cnn3cc(-c4ccc(OCCN5CCCCC5)cc4)cnc23)ccn1 | 6.04% |
| Nc1ccccc1NC(=O)c1ccc(CNC(=O)OCc2cccnc2)cc1 | 99.2% |
| N#Cc1c(O)c2c(-c3ccc(-c4ccccc4O)cc3)csc2[nH]c1=O | 93.3% |
| Cn1cc(-c2[nH]c3cc(NC(=O)[C@H](N)C4CCCCC4)cc4c3c2C=NNC4=O)cn1 | -2.18% |
| COC(=O)c1ccc2c(C(=Nc3ccc(N(C)C(=O)CN4CCN(C)CC4)cc3)c3ccccc3)c(O)[nH]c2c1 | 0.245% |
| CNc1nccc(-c2cccnc2Oc2cc(C(=O)Nc3cccc(C(F)(F)F)c3)ccc2C)n1 | 5.98% |
| Clc1ccc2ncc(-c3cccc(NC4CNC4)n3)n2c1 | 5.93% |
| C1Cc2[nH]nc(-c3nn[nH]n3)c2C1 | 48.8% |
| O=C(O)c1ccc2cc(-c3ccc(O)c(C45CC6CC(CC(C6)C4)C5)c3)ccc2c1 | 5.44% |
| CN1CC[C@@H](c2c(O)cc(O)c3c(=O)cc(-c4ccccc4Cl)oc23)[C@@H](O)C1 | 3.4% |
| Cc1ccc(C(N)=O)cc1Nc1nccc(-c2cn(C(C)C)c3cnccc23)n1 | -1.17% |
| O=c1[nH]nc(Sc2ncc([N+](=O)[O-])s2)n1-c1ccc2c(c1)OCCO2 | 21% |
| CC[C@@H]1C(=O)N(C)c2cnc(Nc3ccc(C(=O)NC4CCC(N5CCN(CC6CC6)CC5)CC4)cc3OC)nc2N1C(C)C (stereo not given in full) | -0.343% |
| CCN1CCN(Cc2ccc(-c3cc4c(N[C@H](C)c5ccccc5)ncnc4[nH]3)cc2)CC1 | -0.0025% |
| COc1cc2nccc(Oc3ccc(NC(=O)C4(C(=O)Nc5ccc(F)cc5)CC4)cc3)c2cc1OC | 3.02% |
| O=C(C=Cc1c(C(=O)O)[nH]c2cc(Cl)cc(Cl)c12)Nc1ccccc1 | 118% |
| Nc1nc(Nc2ccc(S(N)(=O)=O)cc2)nn1C(=O)c1c(F)cccc1F | 14.8% |
| Cc1cc(Nc2cc(N3CCN(C)CC3)nc(Sc3ccc(NC(=O)C4CC4)cc3)n2)n[nH]1 | 39.3% |
| CC(=O)SC[C@@H](C)C(=O)N1CCC[C@H]1C(=O)N[C@@H](Cc1ccccc1)C(=O)O | 106% |
